Test results from PubChem BioAssay AID652040 (Broad Institute, 2013).
Measured potencies and affinities stand elsewhere. The source made the active and inactive calls.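 How the source made its calls: active means falling luciferase signal whose fitted half-maximal concentration is at most twice the top tested dose; inconclusive means flat inhibition between 30 and 70% or a poor curve fit; inactive means the rest.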

Assay: off-target signal loss in HeLa-CEM21 co-culture – HeLa F-luc CTL cells, cherry-picked, counter-screen for HIV-1 Env fusion inhibitor project, dose response (AID 652040);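 further: 0% = median of neutral control wells and -100% = doxycycline 40 µg/mL wells; more negative values mean stronger loss of luciferase signal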
Settings: HeLa-F-luc CTL cells with CEM21, firefly luciferase counterscreen; series mostly up to 35 µM; activity change, negative = inhibition: at the top concentration

Compound | activity change, negative = inhibition
CCC(=NCCc1c[nH]c2ccccc12)c1c(O)n(C)c(=O)n(C)c1=O | 45.4% (inactive)
CCC(=NCc1ccc(F)cc1)c1c(O)n(C)c(=O)n(C)c1=O | -4.39% (inactive)
Cn1nc(-c2ccc(OCC(=O)N3CCN(Cc4ccccc4)CC3)cc2)c2ccccc2c1=O | 13.6% (inactive)
